Results: PubChem BioAssay (EPA / NIEHS)
Where “and” joins values, the source holds several entries; their conditions need not be identical. Equal values may be shown once. Where a structure was tested more than once in an assay, its records may differ in their call. Calls of active or inactive are those of the source. Rule for the calls: active = hit-call score of the fitted dose curve at least 0.9, where 1 is the maximum; inactive = score below 0.9.

read-out: MYC, MYC (gene 4609); assay: LTEA_HepaRG_MYC: Life Technologies and Expression Analysis (LTEA) Assay for MYC using HepaRG (AID 2283518); details: mRNA level, 48 h; actives raise or lower the signal
Method in brief: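 MYC transcript changes, up or down relative to 0.5% DMSO, from TaqMan qRT-PCR normalized to three housekeeping genes. Human HepaRG cultures received chemicals for 48 h at eight half-log concentrations up to 100 uM, in duplicate.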

Compound	outcome	AC50
CCOC(=O)C(Cl)Cc1cc(-n2nc(C)n(C(F)F)c2=O)c(F)cc1Cl (configuration not stated)	inactive	–
CCc1nn(C)c(C(=O)NCc2ccc(C(C)(C)C)cc2)c1Cl	–	5.39 µM (active)
COC(=O)N(OC)c1ccccc1COc1ccn(-c2ccc(Cl)cc2)n1	inactive	–
N#CC(CCc1ccc(Cl)cc1)(Cn1cncn1)c1ccccc1 (configuration not stated)	–	65.2 µM (active)
CNC(=O)ON=CC(C)(C)SC	inactive	–
CCNc1nc(Cl)nc(NC(C)C)n1	inactive	–
CCON=C(CC)C1=C(O)CC(c2c(C)cc(C)cc2C)CC1=O (configuration not stated)	inactive	–
CCCC1COC(Cn2cncn2)(c2ccc(Cl)cc2Cl)O1 (configuration not stated)	–	35.4 µM (active)
CCCCOC(=O)c1ccccc1C(=O)OCCCC	inactive	–
COC(=O)c1ccccc1C(=O)OC	inactive	–
C=CCC1=C(C)C(OC(=O)C2C(C=C(C)C)C2(C)C)CC1=O (configuration not stated)	inactive	–
COP(N)(=O)SC (configuration not stated)	inactive	–
O=C(O)COc1nc(Cl)c(Cl)cc1Cl	inactive	–
COc1ccc(C(c2ccc(OC)cc2)C(Cl)(Cl)Cl)cc1	–	49.8 µM (active)
COC(=O)C=C(C)OP(=O)(OC)OC	inactive	–
CCOc1cc(Oc2ccc(C(F)(F)F)cc2Cl)ccc1[N+](=O)[O-]	–	28.4 µM (active)
CCOC(=O)CC(SP(=S)(OC)OC)C(=O)OCC (configuration not stated)	inactive	–
CNC(=S)S	inactive	–
CCCN(CCC)c1c([N+](=O)[O-])cc(S(N)(=O)=O)cc1[N+](=O)[O-]	inactive	86.2 µM (active)
CC(C)C1(C)N=C(c2nc3ccccc3cc2C(=O)O)NC1=O (configuration not stated)	inactive	–
CC(Oc1ccc(Cl)cc1Cl)C(=O)O (configuration not stated)	inactive	–
O=C(Nc1ccccc1)Nc1ccnc(Cl)c1	inactive	–
Cc1ccc(-c2c(Cl)nc(C#N)n2S(=O)(=O)N(C)C)cc1	–	13.1 µM (active)
C#CCOS(=O)OC1CCCCC1Oc1ccc(C(C)(C)C)cc1 (configuration not stated)	–	22.8 µM (active)
CCCCC(CC)COC(=O)c1ccccc1C(=O)OCC(CC)CCCC (configuration not stated)	inactive	–

read-out: matrix metalloproteinase-3 (MMP3), MMP3 (gene 4314); assay: LTEA_HepaRG_MMP3: Life Technologies and Expression Analysis (LTEA) Assay for matrix metalloproteinase-3 (MMP3) using HepaRG (AID 2283519); details: mRNA level, 48 h; actives raise or lower the signal
Method in brief: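 HepaRG cells (~100,000/well) in serum-free induction medium were dosed in duplicate for 48 h with an 8-point half-log series from 100 uM, 0.5% DMSO. MMP3 mRNA was quantified by Fluidigm TaqMan qRT-PCR, normalized to three housekeeping genes.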

Compound	outcome	AC50
CCOC(=O)C(Cl)Cc1cc(-n2nc(C)n(C(F)F)c2=O)c(F)cc1Cl (configuration not stated)	inactive	–
CCc1nn(C)c(C(=O)NCc2ccc(C(C)(C)C)cc2)c1Cl	inactive	–
COC(=O)N(OC)c1ccccc1COc1ccn(-c2ccc(Cl)cc2)n1	–	26.5 µM (active)
N#CC(CCc1ccc(Cl)cc1)(Cn1cncn1)c1ccccc1 (configuration not stated)	–	86 µM (active)
CNC(=O)ON=CC(C)(C)SC	inactive	–
CCNc1nc(Cl)nc(NC(C)C)n1	inactive	–
CCON=C(CC)C1=C(O)CC(c2c(C)cc(C)cc2C)CC1=O (configuration not stated)	inactive	–
CCCC1COC(Cn2cncn2)(c2ccc(Cl)cc2Cl)O1 (configuration not stated)	–	89.4 µM (active)
CCCCOC(=O)c1ccccc1C(=O)OCCCC	inactive	–
COC(=O)c1ccccc1C(=O)OC	inactive	–
C=CCC1=C(C)C(OC(=O)C2C(C=C(C)C)C2(C)C)CC1=O (configuration not stated)	inactive	–
COP(N)(=O)SC (configuration not stated)	inactive	–
O=C(O)COc1nc(Cl)c(Cl)cc1Cl	inactive	–
COc1ccc(C(c2ccc(OC)cc2)C(Cl)(Cl)Cl)cc1	inactive	–
COC(=O)C=C(C)OP(=O)(OC)OC	inactive	–
CCOc1cc(Oc2ccc(C(F)(F)F)cc2Cl)ccc1[N+](=O)[O-]	inactive	–
CCOC(=O)CC(SP(=S)(OC)OC)C(=O)OCC (configuration not stated)	inactive	–
CNC(=S)S	inactive	–
CCCN(CCC)c1c([N+](=O)[O-])cc(S(N)(=O)=O)cc1[N+](=O)[O-]	inactive	83.6 µM (active)
CC(C)C1(C)N=C(c2nc3ccccc3cc2C(=O)O)NC1=O (configuration not stated)	inactive	–
CC(Oc1ccc(Cl)cc1Cl)C(=O)O (configuration not stated)	inactive	–
O=C(Nc1ccccc1)Nc1ccnc(Cl)c1	inactive	–
Cc1ccc(-c2c(Cl)nc(C#N)n2S(=O)(=O)N(C)C)cc1	inactive	–
C#CCOS(=O)OC1CCCCC1Oc1ccc(C(C)(C)C)cc1 (configuration not stated)	inactive	–
CCCCC(CC)COC(=O)c1ccccc1C(=O)OCC(CC)CCCC (configuration not stated)	inactive	–

read-out: Paternally Expressed 10 (PEG10), PEG10 (gene 23089); assay: LTEA_HepaRG_PEG10: Life Technologies and Expression Analysis (LTEA) Assay for Paternally Expressed 10 (PEG10) using HepaRG (AID 2283520); details: mRNA level, 48 h; actives raise or lower the signal
Method in brief: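 Differentiated HepaRG cells exposed 48 h in serum-free induction medium to eight half-log concentrations topping at 100 uM, 0.5% DMSO, in duplicate. PEG10 mRNA quantified by TaqMan qRT-PCR, normalized to ACTB, GAPDH and POLR2A; bidirectional fit versus DMSO.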

Compound	outcome	AC50
CCOC(=O)C(Cl)Cc1cc(-n2nc(C)n(C(F)F)c2=O)c(F)cc1Cl (configuration not stated)	inactive	–
CCc1nn(C)c(C(=O)NCc2ccc(C(C)(C)C)cc2)c1Cl	–	0.484 µM (active)
COC(=O)N(OC)c1ccccc1COc1ccn(-c2ccc(Cl)cc2)n1	–	17 µM (active)
N#CC(CCc1ccc(Cl)cc1)(Cn1cncn1)c1ccccc1 (configuration not stated)	–	9.92 µM (active)
CNC(=O)ON=CC(C)(C)SC	inactive	–
CCNc1nc(Cl)nc(NC(C)C)n1	inactive	–
CCON=C(CC)C1=C(O)CC(c2c(C)cc(C)cc2C)CC1=O (configuration not stated)	inactive	–
CCCC1COC(Cn2cncn2)(c2ccc(Cl)cc2Cl)O1 (configuration not stated)	–	15 µM (active)
CCCCOC(=O)c1ccccc1C(=O)OCCCC	inactive	–
COC(=O)c1ccccc1C(=O)OC	inactive	–
C=CCC1=C(C)C(OC(=O)C2C(C=C(C)C)C2(C)C)CC1=O (configuration not stated)	–	68.4 µM (active) and 79.7 µM (active) and 28.2 µM (active)
COP(N)(=O)SC (configuration not stated)	inactive	–
O=C(O)COc1nc(Cl)c(Cl)cc1Cl	–	3.29 µM (active)
COc1ccc(C(c2ccc(OC)cc2)C(Cl)(Cl)Cl)cc1	inactive	–
COC(=O)C=C(C)OP(=O)(OC)OC	inactive	–
CCOc1cc(Oc2ccc(C(F)(F)F)cc2Cl)ccc1[N+](=O)[O-]	–	24.9 µM (active)
CCOC(=O)CC(SP(=S)(OC)OC)C(=O)OCC (configuration not stated)	inactive	–
CNC(=S)S	inactive	–
CCCN(CCC)c1c([N+](=O)[O-])cc(S(N)(=O)=O)cc1[N+](=O)[O-]	–	96.3 µM (active) and 41 µM (active) and 7.55 µM (active)
CC(C)C1(C)N=C(c2nc3ccccc3cc2C(=O)O)NC1=O (configuration not stated)	inactive	–
CC(Oc1ccc(Cl)cc1Cl)C(=O)O (configuration not stated)	inactive	–
O=C(Nc1ccccc1)Nc1ccnc(Cl)c1	–	31.8 µM (active)
Cc1ccc(-c2c(Cl)nc(C#N)n2S(=O)(=O)N(C)C)cc1	–	7.7 µM (active)
C#CCOS(=O)OC1CCCCC1Oc1ccc(C(C)(C)C)cc1 (configuration not stated)	–	24.2 µM (active)
CCCCC(CC)COC(=O)c1ccccc1C(=O)OCC(CC)CCCC (configuration not stated)	inactive	–
